Where “and” joins values, the source holds several entries; their conditions need not be identical. Equal values may be shown once. Out of some 350,000 compounds screened, about 31,000 (8.9%) were called active. Roughly 15% stayed inconclusive and do not appear here. Calls follow the shape of the dose curve; as a rule, active = well fitted inhibition curve with a large enough effect; inconclusive = small, poorly fitted or top-dose-only effect; inactive = no such curve, though single readings can be large or run the other way. For the sample, actives were picked, then their nearest neighbours and some compounds at random.
Target: Histone-lysine N-methyltransferase EHMT2 (Homo sapiens) (UniProt Q96KQ7)
Sequence (Q96KQ7 913-1193 limits assumed): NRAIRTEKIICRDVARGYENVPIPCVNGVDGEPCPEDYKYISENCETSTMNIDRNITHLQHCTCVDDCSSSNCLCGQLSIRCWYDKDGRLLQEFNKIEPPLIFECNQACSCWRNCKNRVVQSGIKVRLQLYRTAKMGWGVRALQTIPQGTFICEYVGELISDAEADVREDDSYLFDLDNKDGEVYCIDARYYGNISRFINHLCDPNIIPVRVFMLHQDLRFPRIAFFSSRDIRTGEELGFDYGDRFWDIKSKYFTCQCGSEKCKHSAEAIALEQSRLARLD
Experiment: qHTS Assay for Inhibitors of Histone Lysine Methyltransferase G9a; also: nearly all actives have a fitted effect of over 75% in size
Settings: G9a H3K9 monomethylation, AlphaScreen, 2 h; series mostly up to 59 µM; activity, negative = inhibition: at the top concentration
Method in brief: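 Quantitative HTS format: methyltransferase activity on a biotin-tagged H3K9 peptide is measured by AlphaScreen, using a rabbit anti-monomethyl-H3K9 antibody with streptavidin donor and anti-IgG acceptor beads. Final levels are 20 nM enzyme, 500 nM peptide, 20 uM SAM; 2 h RT.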
% is scaled to controls: 0 for no effect and ±100 for the full control effect; potency is read from the fitted curve at half-maximal effect.

Compound | activity, negative = inhibition | Potency
CN(C)C(=O)N=NC(=O)N(C)C |  | 2.24 µM (active)
O=C1CCCN1C(=O)COc1ccc([N+](=O)[O-])cc1 | 4.7% (inactive) | 
CN(C)S(=O)(=O)c1cccc(NC(=O)Cc2ccsc2)c1 | -2.27% [at 102 µM] (inactive) | 
COC(=O)c1ccccc1NC(=O)c1cc(-c2ccccc2O)no1 | -36.7% (inactive) | 
COc1ccccc1NC(=S)N1CCN(c2ccc(F)cc2)CC1 | -4.21% [at 0.501 µM] (inactive) | 
O=C(O)CCCN1C(=O)c2ccccc2Sc2ncccc21 |  | 50.1 µM (active)
CCc1cc2c(cc3c(=O)n(CC(=O)N4CCN(c5cc(Cl)ccc5C)CC4)nc(CC)n32)s1 | -1.08% (inactive) | 
Cc1cccc(NC(=S)NCCN(C2CCCCC2)C2CCCC2)c1 | 16.8% (inactive) | 
CCCCn1c(N)c(N(CC(C)C)C(=O)c2ccc(Br)o2)c(=O)[nH]c1=O | -3.52% [at 102 µM] (inactive) | 
CN1CCN(S(=O)(=O)c2ccc3[nH]cc(C(=O)O)c(=O)c3c2)CC1 |  | 56.2 µM (active)
CCOC(=O)c1[nH]c(C)c(CCC(=O)N2CCN(c3ccccc3)CC2)c1C | -27.2% (inactive) | 
COc1ccccc1C(=O)NNC(=O)CCN1C(=O)/C(=C\c2ccccc2)SC1=S | -11.8% [at 102 µM] (inactive) | 
Cc1ccc(C)c(NC(=O)CSC2=Nc3ccccc3N=C(c3ccc(F)cc3)C2)c1 | 5.92% (inactive) | 
CC(=O)c1nc2ccccc2n1Cc1ccccc1 | 4.37% [at 102 µM] (inactive) | 
COc1cccc(NC(=O)C(Sc2nnnn2C)c2ccccc2)c1 (stereo not drawn) | 5.67% [at 102 µM] (inactive) | 
CCCn1c2ccccc2c2cnn(CC(=O)N(CC)c3cc(C)ccc3C)c(=O)c21 | -24% (inactive) | 
CS(=O)(=O)N1CCc2cc(C(=O)Nc3ccccc3Br)ccc21 | -11.2% [at 102 µM] (inactive) | 
O=C(CNC(c1ccccc1)c1ccccc1)Nc1ccc(F)cc1 | 14% (inactive) | 
COCCCNC(=S)NCCNc1nc2cc(C)c(C)cc2cc1C#N | 20% (inactive) | 
COC(=O)c1c(NC(=O)CCCC(=O)O)sc2c1CCCCC2 | 23% [at 12.7 µM] (inactive) | 
COc1ccc(S(=O)(=O)c2c(Nc3ccc(C)cc3)sc(C(=O)c3ccc(C)cc3)c2N)cc1 | 9.77% (inactive) | 
Cc1ccc(NC(=O)C(c2ccccc2)N2CCN(C(=O)c3ccco3)CC2)cc1 (stereo not drawn) | -37.3% [at 12.7 µM] (inactive) | 
COc1ccc(CN2CCN(C(=O)c3cc(C4CC4)nn3-c3ccccc3)CC2)cc1F | -5.17% (inactive) | 
CCOC(=O)c1ccc(NC(=O)CC2C(=O)N(c3cccc(OC)c3)C(=O)N2C2CCCCC2)cc1 (stereo not drawn) | -29% (inactive) | 

Compound | activity, negative = inhibition | Potency
CCOC(=O)c1c(NC(=S)Nc2ccccc2C)sc2c1CCC2 | 38.7% (inactive) | 
Cc1ccc(CC2C(=O)N(c3ccc(F)cc3)C(=O)C2C)cc1 (stereo not drawn) | 2.4% [at 0.501 µM] (inactive) | 
CCOc1ccc(NC(=O)c2cc(S(=O)(=O)N3CCCC3)c[nH]2)cc1 | -25.3% (inactive) | 
CCOC(=O)c1ccc(NC(=O)Cn2c(=O)cc(C)c3c(C)nn(-c4cccc(F)c4)c32)cc1 | 11.2% (inactive) | 
COc1ccc(CN2C(=O)C(NC(=O)c3cccc(C)c3)(C(F)(F)F)N=C2c2ccccc2)cc1 (stereo not drawn) | 5.18% (inactive) | 
Cc1cccc(NC(=O)Cn2c(=O)n(CCC(C)C)c(=O)c3cccnc32)c1 | -1.53% (inactive) | 
O=C(CCN1C(=O)C2C3C=CC(C3)C2C1=O)Nc1ccccc1F (stereo not drawn) | -6.32% [at 102 µM] (inactive) | 
CCOC(=O)c1cc(-c2ccccc2)n(CCC(=O)Nc2ccccc2CC)c1C | -12% (inactive) | 
CCCOc1ccc(C2c3c(-c4ccccc4O)n[nH]c3C(=O)N2Cc2cccnc2)cc1 (stereo not drawn) | -1.26% (inactive) | 
O=c1[nH]c(=S)[nH]c2[nH]c(=S)[nH]c12 |  | 1.58 µM (active) and 1.26 µM (active)
Cn1ccc(=Nc2ccc(NC(=O)c3ccc(N=c4ccn(C)c5ccc([N+](=O)[O-])cc45)cc3)cc2)cc1 |  | 15.8 µM (active)
COC(=O)c1ccc2c(c1)N(CC(=O)Nc1ccc(C)c(C)c1)C(=O)c1ccccc1S2 | -3.69% (inactive) | 
CC(=O)Cc1nsc(NC(=O)c2csc3c2CCCC3)n1 |  | 2.51 µM (active)
COCc1nnc(NC(=O)c2ccc3c(c2)OCO3)s1 | -43.4% [at 102 µM] (inactive) | 
COc1ccccc1CNC(=O)COn1nnc2ccc(S(=O)(=O)N3CCOCC3)cc21 | -27.8% [at 102 µM] (inactive) | 
COCc1cc(=O)oc2cc(NS(=O)(=O)c3ccc(C)cc3)ccc12 | -1.12% [at 102 µM] (inactive) | 
Cc1cc(C)c(-c2n[nH]c3c2C(c2ccccc2F)N(CCO)C3=O)c(O)c1 (stereo not drawn) | 19.7% (inactive) | 
Cc1nnc(SCc2cc(=O)c3cc(F)ccc3[nH]2)n1C | -1.44% (inactive) | 
CCCOc1ccc(/C(O)=C2/C(=O)C(=O)N(CCN(C)C)C2c2ccc(OC)c(OC)c2)cc1 (stereo not drawn) |  | 10 µM (active)
Cc1cc(/C=C2/C(=N)N3C(=NC2=O)SN=C3S(C)(=O)=O)c(C)n1-c1ccccc1 |  | 35.5 µM (active)
CCC(C)N(C(=O)Cn1nc(C)c([N+](=O)[O-])c1C)C1CCS(=O)(=O)C1 (stereo not drawn) | -29.5% [at 102 µM] (inactive) | 
Cc1ccc(Cl)cc1NC(=S)N(CCN(C)C)Cc1cccs1 |  | 39.8 µM (active)
COc1ccccc1C(=O)OCc1cc(=O)n2nc(-c3cccs3)sc2n1 | 7.4% (inactive) | 
Cc1ccc(-n2c(-c3ccc(Cl)cc3)n[nH]c2=S)cc1 |  | 1.41 µM (active)
